Data reported in PubChem BioAssay AID493168 (National Center for Advancing Translational Sciences (NCATS), 2011).
Inconclusive results are not listed. A number with no mark means an inactive call. Active and inactive are the calls of the source. Calls come from the whole dose curve; as a rule, active = well fitted inhibition curve with a large enough effect; inconclusive = small, poorly fitted or top-dose-only effect, or effect the other way; inactive = flat fitted curve, though single readings scatter.

target: Ubiquitin carboxyl-terminal hydrolase 2 (Homo sapiens) (UniProt O75604); assay: Confirmation Assay for Inhibitors of Ubiquitin-specific Protease USP2a Using CHOP2 as the Reporter; settings: USP2 core, Ub-CHOP2 coupled reporter fluorescence; series mostly up to 38.3 µM; activity change, negative = inhibition: at the top concentration; note: nearly all actives have a fitted effect of over 55% in size;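 for activity change, negative = inhibition: plate controls were DMSO wells for no effect and full inhibition by NEM control for full effect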
In short: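 USP2 core (10 nM final) was preincubated with compound for 30 min at RT in Tris-HCl pH 8.0, CaCl2, beta-mercaptoethanol, CHAPS. Ub-CHOP2 and reporter substrate (25 nM final each) were added, and fluorescence (Ex 485/Em 531 nm) was read after 60 min.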
Potency is the fitted concentration of half-maximal effect.

Sequence of Ubiquitin carboxyl-terminal hydrolase 2 (Homo sapiens) (O75604 whole entry, looked up): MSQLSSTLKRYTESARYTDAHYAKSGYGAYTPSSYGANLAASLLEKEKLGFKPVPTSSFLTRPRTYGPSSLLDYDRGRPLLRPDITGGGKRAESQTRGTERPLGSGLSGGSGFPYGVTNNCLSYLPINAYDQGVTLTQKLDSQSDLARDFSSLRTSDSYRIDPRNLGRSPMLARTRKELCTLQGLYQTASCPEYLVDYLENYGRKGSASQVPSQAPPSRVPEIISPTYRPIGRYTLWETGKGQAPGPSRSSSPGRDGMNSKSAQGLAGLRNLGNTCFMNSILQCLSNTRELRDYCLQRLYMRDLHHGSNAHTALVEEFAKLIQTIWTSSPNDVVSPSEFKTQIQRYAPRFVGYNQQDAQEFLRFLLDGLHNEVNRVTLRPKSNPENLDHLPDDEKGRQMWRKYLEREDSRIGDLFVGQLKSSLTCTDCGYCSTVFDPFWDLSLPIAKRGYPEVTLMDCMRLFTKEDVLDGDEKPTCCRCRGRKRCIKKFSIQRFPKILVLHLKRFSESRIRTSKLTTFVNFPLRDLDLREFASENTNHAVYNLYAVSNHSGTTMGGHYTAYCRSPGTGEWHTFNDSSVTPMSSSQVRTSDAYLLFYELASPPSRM

With O=C1CCCc2nc(N3CCN(c4ccccc4)CC3)ncc21 as the compound, how does the “activity change, negative = inhibition” value read?
Its value is -1.03%.

Cc1cc2c(c(=O)n1CC1CCCO1)C(c1ccco1)C(C#N)=C(N)O2 (stereo not given) was tested. Which “activity change, negative = inhibition” value did it give?
The value was 6.21%.

How did the “activity change, negative = inhibition” value turn out when CCOC(=O)COc1c(OC)cc(Cl)cc1C1Nc2ccccc2C(=O)N1c1ccccc1 (stereo not given) was run?
The value was 2.24%.

With O=C(OCc1ccccc1)C1CCCN1C(=O)c1cccs1 (stereo not given) as the compound, how does the “activity change, negative = inhibition” value read?
The value was 4.71%.

With Fc1ccc(-c2nnn(Cc3nc4ccccc4s3)n2)cc1 as the compound, how does the “activity change, negative = inhibition” value read?
The value was -2.22%.

With CCOC(=O)c1c(C)[nH]c(C(=O)COC(=O)CSC)c1C as the compound, how does the “activity change, negative = inhibition” value read?
Its value is 2.27%.

O=C(CSc1nnc(SCc2ccccc2)s1)N/N=C/C=C/c1ccco1 was tested. Which Potency did it give?
Its Potency is 13.1 µM (active).

How did the “activity change, negative = inhibition” value turn out when CCOC(=O)COc1ccccc1/C=N/O was run?
The value was -2.24%.

For Cc1ccc(NC(=O)c2cc3c(=O)oc4ccccc4c3s2)nc1, which “activity change, negative = inhibition” value is on record?
Its value is -0.826%.

Which “activity change, negative = inhibition” value does the source give for COc1ccc2[nH]c(=O)c(CN(C)C(=O)C3CCCCC3)cc2c1 here?
The value was -0.262%.

With Clc1ccc2c(N/N=C/c3ccc(Br)cc3)ccnc2c1 as the compound, how does the Potency read?
Its Potency is 13.1 µM (active).

For O=C(c1ccccc1N(Cc1ccccc1)S(=O)(=O)c1ccccc1)N1CCOCC1, which “activity change, negative = inhibition” value is on record?
Its value is 0.161%.

CC(=O)Nc1ccc(Nc2cc(C)nc(Nc3ccc(NC(C)=O)cc3)n2)cc1 was tested. Which “activity change, negative = inhibition” value did it give?
Its value is -0.465%.

How did the “activity change, negative = inhibition” value turn out when COc1ccccc1-c1nnc(SCC(=O)Nc2nc(-c3ccccc3)cs2)n1C was run?
Its value is -3.95%.

COC(=O)C1CCN(C(=O)c2cc(-c3ccco3)nc3ccccc23)CC1 was tested. Which Potency did it give?
Its Potency is 13.1 µM (active).

Which “activity change, negative = inhibition” value does the source give for COc1cccc(C(=O)NC(C)c2ccc(-c3ccccc3)cc2)c1OC (stereo not given) here?
Its value is -3.09%.

Cc1ccc(/C=N/NC(=O)c2cc(-c3ccc(C)o3)[nH]n2)cc1 was tested. Which “activity change, negative = inhibition” value did it give?
Its value is -3.8%.

CCOC(=O)c1c(NC(C)=O)sc2c1CCCNC2=O was tested. Which “activity change, negative = inhibition” value did it give?
The value was -2.31%.

With O=C(Nc1ccc(S(=O)(=O)Nc2ncccn2)cc1)c1ccc(S(=O)(=O)N2CCCC2)cc1 as the compound, how does the “activity change, negative = inhibition” value read?
The value was -1.15%.

How did the “activity change, negative = inhibition” value turn out when CCCC(c1nnnn1Cc1ccc(OC)cc1)N1CCC(C(N)=O)CC1 (stereo not given) was run?
Its value is 0.115%.

Which “activity change, negative = inhibition” value does the source give for O=C1Nc2ccc(S(=O)(=O)N3CCCCCC3)c3cccc1c23 here?
The value was -0.6%.

Which “activity change, negative = inhibition” value does the source give for CCOC(=O)C(C)Sc1nnc(Cn2c(=O)sc3ccccc32)n1-c1ccccc1 (stereo not given) here?
Its value is -7.73%.

With O=C1c2ccccc2CCC12N=NCC2c1ccc(Br)cc1 (stereo not given) as the compound, how does the “activity change, negative = inhibition” value read?
Its value is -1.61%.

CCNC(=S)N/N=C/c1cn(Cc2ccc(F)cc2)c2ccccc12 was tested. Which “activity change, negative = inhibition” value did it give?
The value was 2.36%.

CCCCC(CC)CN=C(N)NC(N)=NCCCCCCN=C(N)NC(N)=NCC(CC)CCCC (stereo not given) was tested. Which Potency did it give?
The Potency was 4.65 µM (active).

Which “activity change, negative = inhibition” value does the source give for C=CCSC1=N/C(=C\C=C\c2ccco2)C(=O)S1 here?
The value was -9.76%.

With COc1cc(/C=N/NC(=O)c2cc(-c3ccccc3)nc3ccccc23)ccc1O as the compound, how does the “activity change, negative = inhibition” value read?
Its value is 0.701%.

Which “activity change, negative = inhibition” value does the source give for O=C1NC(=Nc2ccc3ccccc3c2)S/C1=C/c1ccco1 here?
The value was -20.7%.

How did the “activity change, negative = inhibition” value turn out when CSC1=NCCN1C(=O)Cc1ccc(F)cc1 was run?
The value was -3.7%.

Which “activity change, negative = inhibition” value does the source give for CCCCC(OC(=O)c1cc2occc2n1C)C(=O)NCC1CCCO1 (stereo not given) here?
The value was 5.21%.

With CC(C)(C)C1CCc2nc(NC(=O)Cc3cn4ccsc4n3)sc2C1 (stereo not given) as the compound, how does the “activity change, negative = inhibition” value read?
The value was -5.16%.

For CC(C)CC(=O)NC(=S)Nc1nc(-c2ccc(Cl)cc2)cs1, which “activity change, negative = inhibition” value is on record?
Its value is 2.55%.

COc1ccc(C(=O)Nc2ccc(N3CCCC3)cc2)cc1OC was tested. Which “activity change, negative = inhibition” value did it give?
Its value is 1.15%.

How did the “activity change, negative = inhibition” value turn out when COc1ccc(NC(=O)CN(Cc2ccccc2)S(C)(=O)=O)cc1 was run?
Its value is 4.08%.

With Nc1c(C(=O)Nc2ccc(Cl)cc2)oc2ccccc12 as the compound, how does the “activity change, negative = inhibition” value read?
The value was -4.81%.

Which “activity change, negative = inhibition” value does the source give for Cc1nc(NC(C)C)c2cnn(CCc3ccccc3)c2n1 here?
Its value is -3.81%.

Which “activity change, negative = inhibition” value does the source give for N#Cc1c(Nc2ccc(Cl)cc2)s[nH]c1=O here?
Its value is -0.326%.

O=C(CN1CCC(O)CC1)N1c2ccccc2C=Cc2ccccc21 was tested. Which “activity change, negative = inhibition” value did it give?
The value was -6.07%.

Which “activity change, negative = inhibition” value does the source give for NS(=O)(=O)c1ccc(NC(=O)CN2CCCCC2)cc1 here?
Its value is -1.04%.

Which “activity change, negative = inhibition” value does the source give for O=C1CS/C(=C/C(=O)c2ccccc2)N1 here?
The value was 3.74%.
